Experimental data from the supplement of paper PMC6607015.
Where a name gives a salt, the structure may show the parent alone.

Legend:
Details in all cases: compound concentration in added solution (µM; 5 µl added to 20 µl cells): 10; 18 h
A431 [1] = experiment: LBPA endosome anti-LBPA integrated intensity (sum per cell), Z-score; higher = more LBPA staining
Outline: (§1)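 In duplicate 384-well imaging plates, 3,500 HeLa MZ or A431 cells in 20 µl per well were seeded onto 5 µl of 10 µM compound solution. The cells were incubated for 18 h, fixed in 4% PFA and stained with 6C4 anti-LBPA antibody, filipin, propidium iodide and CellTracker green before four 20× images were acquired per well. Values are AcuityXpress-normalised Z-scores of per-cell integrated LBPA or filipin intensity, obtained by MetaXpress segmentation over the whole cell or in LBPA endosomes.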

HeLa MZ [2] = experiment: as above
Outline: as §1

A431 [3] = experiment: whole-cell filipin (free cholesterol) integrated intensity, Z-score; higher = more cholesterol staining
Outline: as §1

HeLa MZ [4] = experiment: as above
Outline: as §1

A431 [5] = experiment: filipin (cholesterol) integrated intensity within LBPA endosomes, Z-score; higher = more cholesterol in LBPA endosomes
Outline: as §1

HeLa MZ [6] = experiment: as above
Outline: as §1

| Compound | LBPA endosome anti-LBPA integrated intensity (z-score) (A431 [1]) | LBPA endosome anti-LBPA integrated intensity (z-score) (HeLa MZ [2]) | whole-cell filipin (z-score) (A431 [3]) | whole-cell filipin (z-score) (HeLa MZ [4]) | filipin (z-score) (A431 [5]) | filipin (z-score) (HeLa MZ [6]) |
| --- | --- | --- | --- | --- | --- | --- |
| COc1cc(C)nc(-n2nc(C)cc2OC)n1 [Epirizole] | -0.401 | -0.156 | -0.543 | -1.08 | -0.458 | -0.525 |
| CC(C)Cc1ccc([C@H](C)C(=O)O)cc1 [S-(+)-ibuprofen] | -0.498 | -0.256 | -0.555 | -0.301 | -0.443 | -0.51 |
| Nc1ccn([C@H]2CC[C@@H](CO)O2)c(=O)n1 [Zalcitabine] | -0.426 | -0.556 | 0.221 | 0.402 | -0.388 | -0.459 |
| Cc1ccc(N(CC2=NCCN2)c2cccc(O)c2)cc1 [Phentolamine hydrochloride] | -0.384 | 0.635 | -0.578 | -0.161 | -0.477 | -0.0953 |
| COc1ccc(-c2cc(=O)c3c(O)cc(O[C@@H]4O[C@H](CO[C@@H]5O[C@@H](C)[C@H](O)[C@@H](O)[C@H]5O)[C@@H](O)[C@H](O)[C@H]4O)cc3o2)cc1O [Diosmin] | -0.501 | -0.4 | -0.678 | -0.378 | -0.518 | -0.715 |
| O=C1O[C@H]([C@@H](O)CO)C(O)=C1O [Ascorbic acid] | -0.608 | -0.991 | -0.369 | 0.278 | -0.529 | -0.527 |
| CCN(CC)CCOC(=O)C(Cc1cccc2ccccc12)CC1CCCO1 (configuration not stated) [Nafronyl oxalate] | 1.69 | 2.05 | 1.62 | 0.888 | 1.25 | 1.15 |
| Nc1cc(-c2ccncc2)c[nH]c1=O [Amrinone] | -0.468 | -0.737 | -0.578 | -0.805 | -0.461 | -0.541 |
| CSc1ccc2c(c1)C(N1CCN(C)CC1)Cc1ccccc1S2 (configuration not stated) [Methiothepin maleate] | 3.25 | 1.9 | 0.963 | 0.218 | 3 | 2.66 |
| COc1ccc2c(c1)N(C[C@H](C)CN(C)C)c1ccccc1S2 [Methotrimeprazine maleat salt] | 2.94 | 1.48 | 1.03 | -0.207 | 1.82 | 1.55 |
| COC(=O)C1=C(C)NC(C)=C(C(=O)OC)C1c1ccccc1[N+](=O)[O-] [Nifedipine] | -0.346 | -0.877 | -0.739 | -0.61 | -0.513 | -0.614 |
| CC(C)(CO)C(O)C(=O)NCCCO (configuration not stated) [Panthenol (D)] | -0.558 | -0.28 | -0.953 | -0.974 | -0.509 | -0.649 |
| CC(=O)OC(C)C[N+](C)(C)C (configuration not stated) [Methacholine chloride] | -0.38 | 0.107 | -0.0801 | -0.293 | -0.383 | -0.341 |
| C[C@@H](O)[C@H]1C(=O)N2C(C(=O)O)=C(SCCNC=N)C[C@H]12 [Imipenem] | -0.41 | 0.231 | -0.414 | 0.00347 | -0.461 | -0.385 |
| C#CCN(C)CCCOc1ccc(Cl)cc1Cl [Clorgyline hydrochloride] | -0.292 | 0.155 | -1.09 | -0.252 | -0.435 | -0.359 |
| Cc1onc(-c2c(Cl)cccc2Cl)c1C(=O)N[C@@H]1C(=O)N2[C@@H]1SC(C)(C)[C@@H]2C(=O)O [Dicloxacillin sodium salt hydrate] | -0.319 | -0.38 | -0.616 | -0.567 | -0.395 | -0.582 |
| CC(=O)N1CCN(c2ccc(OCC3COC(Cn4ccnc4)(c4ccc(Cl)cc4Cl)O3)cc2)CC1 (configuration not stated) [Ketoconazole] | 1.81 | 1.94 | 3.72 | 3.7 | 3.52 | 4.06 |
| CC(C)(C)NCC(O)c1cc(O)cc(O)c1 (configuration not stated) [Terbutaline hemisulfate] | -0.651 | -1.35 | -0.395 | -0.481 | -0.593 | -0.644 |
| CCOC(=O)Nc1ccc2c(c1)N(C(=O)CCN1CCOCC1)c1ccccc1S2 [Moricizine hydrochloride] | -0.59 | 0.328 | -0.0401 | 0.0759 | -0.436 | 0.233 |

| Compound | LBPA endosome anti-LBPA integrated intensity (z-score) (A431 [1]) | LBPA endosome anti-LBPA integrated intensity (z-score) (HeLa MZ [2]) | whole-cell filipin (z-score) (A431 [3]) | whole-cell filipin (z-score) (HeLa MZ [4]) | filipin (z-score) (A431 [5]) | filipin (z-score) (HeLa MZ [6]) |
| --- | --- | --- | --- | --- | --- | --- |
| CC(C)[N+](C)(CCOC(=O)C1c2ccccc2Oc2ccccc21)C(C)C [Propantheline bromide] | -0.352 | 0.315 | -0.217 | 0.064 | -0.366 | -0.177 |
| CC(=O)OCC(CCn1cnc2cnc(N)nc21)COC(C)=O [Famciclovir] | -0.437 | -0.227 | -0.465 | -0.311 | -0.431 | -0.386 |
| O=C1NCN(c2ccccc2)C12CCN(CCCC(c1ccc(F)cc1)c1ccc(F)cc1)CC2 [Fluspirilen] | 2.78 | 1.04 | 1.65 | 1.64 | 4.57 | 4.14 |
| Cc1cc(-n2c(=O)[nH]c(=O)n(C)c2=O)ccc1Oc1ccc(SC(F)(F)F)cc1 [Toltrazuril] | -0.328 | 0.612 | -0.109 | 0.0439 | -0.337 | -0.457 |
| Cc1onc(-c2ccccc2Cl)c1C(=O)N[C@@H]1C(=O)N2[C@@H]1SC(C)(C)[C@@H]2C(=O)O [Cloxacillin sodium salt] | -0.451 | -0.521 | -0.641 | -0.277 | -0.516 | -0.434 |
| CCCN(CCC)CCc1cccc2c1CC(=O)N2 [Ropinirole HCl] | -0.0677 | 0.764 | -0.368 | 0.26 | -0.342 | 0.248 |
| c1ccc(-c2ccc(C(c3ccccc3)n3ccnc3)cc2)cc1 (configuration not stated) [Bifonazole] | -0.285 | 0.816 | 0.345 | 0.00932 | -0.374 | -0.192 |
| CCN(Cc1ccncc1)C(=O)C(CO)c1ccccc1 (configuration not stated) [Tropicamide] | -0.503 | -0.535 | -0.78 | -0.974 | -0.52 | -0.592 |
| Cc1c(Cl)cccc1Nc1ncccc1C(=O)O [Clonixin Lysinate] | -0.476 | -1.1 | -0.0028 | -0.353 | -0.486 | -0.62 |
| COCCOC(=O)C1=C(C)NC(C)=C(C(=O)OC(C)C)C1c1cccc([N+](=O)[O-])c1 (configuration not stated) [Nimodipine] | -0.345 | 0.468 | 0.0525 | 0.629 | -0.323 | -0.286 |
| C[C@H]1C[C@@H]2[C@H]([C@@H](O)C[C@@]3(C)[C@H]2CC[C@]3(O)C(=O)CO)[C@@]2(C)C=CC(=O)C=C12 [Methylprednisolone, 6-alpha] | -0.113 | 0.0903 | -0.236 | -0.329 | -0.297 | -0.497 |
| CN1CCC(=C2c3ccccc3CC(=O)c3sccc32)CC1 [Ketotifen fumarate] | 0.0746 | 0.508 | 0.273 | -0.159 | 0.289 | 0.175 |
| CC(C)(C)NC[C@H](O)COc1cccc2c1CCCC2=O [(-) -Levobunolol hydrochloride] | -0.264 | 1.1 | -0.125 | -0.19 | -0.327 | 0.118 |
| CC(N)CCCC(C)(C)O (configuration not stated) [Heptaminol hydrochloride] | -0.451 | -1.1 | -0.647 | -0.285 | -0.442 | -0.477 |
| CC1=C(C(=O)O)N2C(=O)[C@@H](NC(=O)[C@H](N)c3ccccc3)[C@H]2SC1 [Cephalexin monohydrate] | -0.543 | -0.797 | -0.64 | -0.482 | -0.499 | -0.511 |
| CN/C(=N\CCSCc1nc[nH]c1C)NC#N [Cimetidine] | -0.436 | -0.604 | -0.5 | -0.3 | -0.458 | -0.409 |
| c1ccc([C@H]2CN3CCSC3=N2)cc1 [Levamisole hydrochloride] | -0.398 | 0.59 | -0.758 | -0.886 | -0.52 | -0.182 |
| CN(C)CCN1C(=O)c2ccccc2N(C)c2ccccc21 [Dibenzepine hydrochloride] | -0.357 | 0.481 | -0.676 | -0.7 | -0.373 | 0.00611 |
